Source: PubChem BioAssay

Each compound was assayed against Left-right determination factor 2 (Homo sapiens) (UniProt O00292) (assay: small molecules binding LEFTY2 protein – biochemical, small-molecule microarray, 635 nm fluorescence scan, primary screen (AID 1110)). Settings: higher = more signal.
Sequence of Left-right determination factor 2 (Homo sapiens) (O00292 whole entry, looked up): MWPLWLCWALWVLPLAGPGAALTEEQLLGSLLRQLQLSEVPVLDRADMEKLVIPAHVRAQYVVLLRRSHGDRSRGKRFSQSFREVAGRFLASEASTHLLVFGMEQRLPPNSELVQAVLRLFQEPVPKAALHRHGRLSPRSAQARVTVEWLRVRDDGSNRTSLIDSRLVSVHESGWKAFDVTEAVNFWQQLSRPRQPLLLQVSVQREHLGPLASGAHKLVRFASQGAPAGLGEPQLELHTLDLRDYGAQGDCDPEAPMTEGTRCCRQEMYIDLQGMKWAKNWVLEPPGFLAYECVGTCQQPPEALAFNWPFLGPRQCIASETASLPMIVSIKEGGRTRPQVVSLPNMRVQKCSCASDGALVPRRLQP
In the case of `C=CCN1C(=O)[C@@]2(Cc3ccccc3)N=C(c3ccc(OCCCO)cc3)O[C@H]2c2ccccc21`, the composite z-score was 0.525.
`CC(=O)Nc1ccc([C@H]2[C@H](C)CC[C@H]3C(=O)N4[C@@H](CC[C@@H](C)[C@@H]4c4ccc(NC(C)=O)cc4)C(=O)N32)cc1` was tested, and the composite z-score was 0.72.
With `COc1cc2c(cc1OC)CN(C(=O)[C@@H]1[C@H]3C(=O)O[C@H](c4ccccc4)[C@H](c4ccccc4)N3[C@H](c3ccccc3OCCO)[C@@]13C(=O)Nc1ccccc13)CC2` the composite z-score was 0.187.
`CCOC(=O)C[C@H]1[C@H](OC(=O)Cc2ccc3c(c2)OCO3)[C@@H](NC(=O)c2ccc3ccccc3c2)c2cc(OCCCO)ccc2N1C(=O)Cc1ccc(OC)cc1` showed a composite z-score of 0.296.
In the case of `CO[C@@H]1COC(=O)[C@H](C)NC(=O)CC=C[C@@H](C)[C@H](OC)COC(=O)[C@H](C)NC(=O)CC=C[C@H]1C`, the composite z-score was 0.787.
In the case of `CO[C@H]1COC(=O)CC=C[C@H](C)COC(=O)[C@@H](OCc2ccccc2)C=C[C@@H]1C`, the composite z-score was 1.5.
In the case of `CCCC[C@@H]1C[C@H]1[C@@H](NC(=O)c1ccccc1)c1ccccc1C(F)(F)F`, the composite z-score was -0.641.
Work on `CO[C@@H]1COC(=O)[C@H](C)NC(=O)CC=C[C@@H](C)[C@H](NS(=O)(=O)c2ccc(C)cc2)COC(=O)CC=C[C@@H]1C` yielded a composite z-score of 0.46.
For `CC(=O)NCCCC[C@@H]1NC(=O)[C@H]2C[C@@H](C(=O)NCCCCCCN(C)C)[C@@H](c3cccc(OCCO)c3)N2C1=O`, the composite z-score was 1.45.
`NC(=O)NCC#Cc1ccc2c(c1)[C@]1(C(=O)N2)[C@H](c2ccccc2OCCO)N2[C@H](c3ccccc3)[C@H](c3ccccc3)OC(=O)[C@H]2[C@@H]1C(=O)N1CCN(c2ncccn2)CC1` gave a composite z-score of 0.235.
